{"source": "paper PMC7862700", "about": "“An all-to-all approach to the identification of sequence-specific readers for epigenetic DNA modifications on cytosine”", "assay_in_all_cases": "DAPPL (digital affinity profiling via proximity ligation, sequencing); 10 mM Tris-HCl pH 7.5, 50 mM NaCl, 1 mM DTT, 4% glycerol, room temperature, 30 min; GST-TFs on glutathione beads, 16-mer random dsDNA library, 0.1% formaldehyde crosslink after washing; high values mean tight binding", "key": {"FEV": {"target": "T1, FEV (Homo sapiens, UniProt Q99581 1-238)", "T1 sequence": "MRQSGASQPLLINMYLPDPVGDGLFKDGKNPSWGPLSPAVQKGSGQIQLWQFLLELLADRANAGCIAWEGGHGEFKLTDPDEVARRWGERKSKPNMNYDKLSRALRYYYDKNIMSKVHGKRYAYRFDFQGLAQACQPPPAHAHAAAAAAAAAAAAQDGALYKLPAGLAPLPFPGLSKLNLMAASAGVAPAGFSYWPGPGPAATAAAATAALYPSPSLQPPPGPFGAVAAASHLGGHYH", "conditions": "protein: recombinant; tags: N-terminal GST; dsDNA, one strand shown", "procedure,_shortened": "(§1)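 In yeast, human transcription factors were expressed with a GST fusion, then pulled down on glutathione beads and given DNA barcodes. Pooled with a tag-only sample, they were exposed to 200 nmole of a 16-mer random double-stranded DNA library (Tris/NaCl/DTT/glycerol buffer, room temperature, 30 min), washed, crosslinked with 0.1% formaldehyde, proximity-ligated using BsaI/T4 ligase for 1 h at 37 °C, PCR-amplified and read on an Illumina NextSeq500. Each hexamer's frequency of reads for a factor, divided by the matching frequency for the tag-only sample, gives the binding signal.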"}, "ETV5": {"target": "ETV5 (Homo sapiens, UniProt P41161 1-510)", "sequence (P41161 whole entry)": "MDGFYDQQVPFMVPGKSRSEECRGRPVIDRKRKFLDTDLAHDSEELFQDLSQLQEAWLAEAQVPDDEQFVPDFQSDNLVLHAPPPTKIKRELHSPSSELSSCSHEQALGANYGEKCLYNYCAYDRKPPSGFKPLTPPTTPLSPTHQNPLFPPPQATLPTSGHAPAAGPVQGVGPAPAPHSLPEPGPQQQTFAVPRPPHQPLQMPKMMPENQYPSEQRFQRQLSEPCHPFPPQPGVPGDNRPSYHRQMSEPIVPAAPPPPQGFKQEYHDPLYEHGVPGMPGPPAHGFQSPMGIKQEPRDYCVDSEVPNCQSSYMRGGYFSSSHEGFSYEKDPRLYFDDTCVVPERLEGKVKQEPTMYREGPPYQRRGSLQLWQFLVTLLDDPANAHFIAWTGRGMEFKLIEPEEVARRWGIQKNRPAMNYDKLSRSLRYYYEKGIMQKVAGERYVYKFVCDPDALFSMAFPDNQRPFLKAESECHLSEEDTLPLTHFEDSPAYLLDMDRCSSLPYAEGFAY", "conditions": "protein: recombinant; tags: N-terminal GST; dsDNA, one strand shown", "procedure,_shortened": "as §1"}, "HSF1": {"target": "HSF1 (Homo sapiens, UniProt Q00613 1-529)", "sequence (Q00613 whole entry)": "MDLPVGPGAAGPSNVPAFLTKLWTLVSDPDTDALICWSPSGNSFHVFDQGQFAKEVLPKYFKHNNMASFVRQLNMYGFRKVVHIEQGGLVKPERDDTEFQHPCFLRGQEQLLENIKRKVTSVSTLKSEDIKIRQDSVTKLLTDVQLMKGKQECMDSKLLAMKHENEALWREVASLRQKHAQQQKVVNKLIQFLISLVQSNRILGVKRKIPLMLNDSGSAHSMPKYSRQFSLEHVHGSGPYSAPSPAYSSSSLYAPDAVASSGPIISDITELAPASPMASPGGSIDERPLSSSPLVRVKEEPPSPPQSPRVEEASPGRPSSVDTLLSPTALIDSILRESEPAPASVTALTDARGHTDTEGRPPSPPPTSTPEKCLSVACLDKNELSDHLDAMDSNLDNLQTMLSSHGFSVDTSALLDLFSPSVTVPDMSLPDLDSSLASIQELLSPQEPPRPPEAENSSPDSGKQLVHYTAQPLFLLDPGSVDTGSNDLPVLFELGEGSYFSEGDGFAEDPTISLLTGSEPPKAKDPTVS", "conditions": "protein: recombinant; tags: N-terminal GST; chain copies: 3; dsDNA, one strand shown", "procedure,_shortened": "as §1"}, "SPIC": {"target": "T2, SPIC (Homo sapiens, UniProt Q8N5J4 1-248)", "T2 sequence": "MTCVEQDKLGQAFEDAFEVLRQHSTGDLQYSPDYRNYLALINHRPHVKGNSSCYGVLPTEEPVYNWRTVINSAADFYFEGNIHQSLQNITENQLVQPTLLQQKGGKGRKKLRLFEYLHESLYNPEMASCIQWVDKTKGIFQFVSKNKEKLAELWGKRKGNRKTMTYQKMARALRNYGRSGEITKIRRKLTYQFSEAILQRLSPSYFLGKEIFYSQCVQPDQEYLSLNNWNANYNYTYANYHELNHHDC", "conditions": "protein: recombinant; tags: N-terminal GST; dsDNA, one strand shown", "procedure,_shortened": "as §1"}, "ELF4": {"target": "ELF4 (Homo sapiens, UniProt Q99607 1-663)", "sequence (Q99607 whole entry)": "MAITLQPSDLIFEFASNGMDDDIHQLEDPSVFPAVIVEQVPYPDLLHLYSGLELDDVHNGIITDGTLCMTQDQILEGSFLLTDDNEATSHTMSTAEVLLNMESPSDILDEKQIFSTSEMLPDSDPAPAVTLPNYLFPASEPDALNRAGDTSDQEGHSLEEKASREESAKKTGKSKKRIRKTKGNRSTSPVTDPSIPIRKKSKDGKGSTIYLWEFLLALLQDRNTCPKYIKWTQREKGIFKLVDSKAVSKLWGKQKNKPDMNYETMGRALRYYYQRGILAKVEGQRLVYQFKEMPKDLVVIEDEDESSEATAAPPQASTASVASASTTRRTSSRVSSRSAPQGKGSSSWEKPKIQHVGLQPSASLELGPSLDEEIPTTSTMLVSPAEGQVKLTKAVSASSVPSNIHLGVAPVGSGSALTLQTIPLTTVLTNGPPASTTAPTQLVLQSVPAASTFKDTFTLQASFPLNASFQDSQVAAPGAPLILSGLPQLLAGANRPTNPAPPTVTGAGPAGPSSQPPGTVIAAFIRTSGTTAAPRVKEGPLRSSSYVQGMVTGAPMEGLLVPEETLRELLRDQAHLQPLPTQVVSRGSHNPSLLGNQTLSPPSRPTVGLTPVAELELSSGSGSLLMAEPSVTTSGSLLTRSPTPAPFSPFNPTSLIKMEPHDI", "conditions": "protein: recombinant; tags: N-terminal GST; dsDNA, one strand shown", "procedure,_shortened": "as §1"}, "ELK4": {"target": "T3, ELK4 (Homo sapiens, UniProt P28324-2 1-405)", "T3 sequence": "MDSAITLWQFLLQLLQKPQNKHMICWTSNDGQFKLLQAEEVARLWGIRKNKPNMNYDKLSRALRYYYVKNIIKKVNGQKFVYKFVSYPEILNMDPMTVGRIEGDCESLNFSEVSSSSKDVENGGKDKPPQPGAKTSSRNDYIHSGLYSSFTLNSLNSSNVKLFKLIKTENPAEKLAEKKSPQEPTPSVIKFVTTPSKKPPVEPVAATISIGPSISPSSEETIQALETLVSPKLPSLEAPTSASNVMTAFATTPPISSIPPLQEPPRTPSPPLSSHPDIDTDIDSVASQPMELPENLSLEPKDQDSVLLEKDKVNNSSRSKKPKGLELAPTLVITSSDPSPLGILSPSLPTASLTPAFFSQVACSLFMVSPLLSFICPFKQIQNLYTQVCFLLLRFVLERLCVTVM", "conditions": "protein: recombinant; tags: N-terminal GST; dsDNA, one strand shown", "procedure,_shortened": "as §1"}, "ETV2": {"target": "T4, ETV2 (Homo sapiens, UniProt O00321 1-342)", "T4 sequence": "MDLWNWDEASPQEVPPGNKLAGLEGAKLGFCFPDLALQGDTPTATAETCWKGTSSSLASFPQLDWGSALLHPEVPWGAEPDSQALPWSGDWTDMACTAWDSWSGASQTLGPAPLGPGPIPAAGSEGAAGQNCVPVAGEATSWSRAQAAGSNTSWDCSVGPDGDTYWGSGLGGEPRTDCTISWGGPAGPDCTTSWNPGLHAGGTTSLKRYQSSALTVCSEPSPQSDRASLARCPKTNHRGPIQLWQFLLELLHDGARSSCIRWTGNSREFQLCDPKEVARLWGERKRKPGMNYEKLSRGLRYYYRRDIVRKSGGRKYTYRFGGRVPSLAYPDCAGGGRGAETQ", "conditions": "protein: recombinant; tags: N-terminal GST; dsDNA, one strand shown", "procedure,_shortened": "as §1"}, "ELF3": {"target": "T5, ELF3 (Homo sapiens, UniProt P78545 1-371)", "T5 sequence": "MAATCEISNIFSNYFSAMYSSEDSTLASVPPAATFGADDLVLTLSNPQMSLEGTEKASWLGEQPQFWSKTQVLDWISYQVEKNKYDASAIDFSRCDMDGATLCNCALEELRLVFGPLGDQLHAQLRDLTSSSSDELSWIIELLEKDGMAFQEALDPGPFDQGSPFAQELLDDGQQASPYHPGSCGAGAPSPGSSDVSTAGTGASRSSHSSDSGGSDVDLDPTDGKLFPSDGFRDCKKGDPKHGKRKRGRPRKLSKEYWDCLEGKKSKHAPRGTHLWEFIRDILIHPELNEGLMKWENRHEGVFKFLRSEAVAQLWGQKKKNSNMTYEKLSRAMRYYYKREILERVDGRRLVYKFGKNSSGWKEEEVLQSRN", "conditions": "protein: recombinant; tags: N-terminal GST; dsDNA, one strand shown", "procedure,_shortened": "as §1"}, "CRX": {"target": "CRX (Homo sapiens, UniProt O43186 1-299)", "sequence (O43186 whole entry)": "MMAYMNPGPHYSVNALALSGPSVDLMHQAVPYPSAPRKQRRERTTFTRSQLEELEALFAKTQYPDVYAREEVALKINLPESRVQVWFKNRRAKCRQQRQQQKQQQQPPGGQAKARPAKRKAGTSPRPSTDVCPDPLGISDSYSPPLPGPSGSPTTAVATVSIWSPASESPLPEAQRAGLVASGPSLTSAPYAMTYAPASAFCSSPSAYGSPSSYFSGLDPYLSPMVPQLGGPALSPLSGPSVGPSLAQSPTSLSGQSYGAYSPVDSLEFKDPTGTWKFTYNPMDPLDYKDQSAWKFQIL", "conditions": "protein: recombinant; tags: N-terminal GST; dsDNA, one strand shown", "procedure,_shortened": "as §1"}}}
{"sequence": "CTTGAA", "values": [{"measurement": "binding signal", "setting": "FEV", "result": "1.05 fold enrichment (6-mer frequency, TF over GST control)"}, {"measurement": "binding signal", "setting": "ETV5", "result": "1.09 fold enrichment (6-mer frequency, TF over GST control)"}, {"measurement": "binding signal", "setting": "HSF1", "result": "1.26 fold enrichment (6-mer frequency, TF over GST control)"}, {"measurement": "binding signal", "setting": "SPIC", "result": "1.09 fold enrichment (6-mer frequency, TF over GST control)"}, {"measurement": "binding signal", "setting": "ELF4", "result": "1.19 fold enrichment (6-mer frequency, TF over GST control)"}, {"measurement": "binding signal", "setting": "ELK4", "result": "1.22 fold enrichment (6-mer frequency, TF over GST control)"}, {"measurement": "binding signal", "setting": "ETV2", "result": "1.11 fold enrichment (6-mer frequency, TF over GST control)"}, {"measurement": "binding signal", "setting": "ELF3", "result": "1.08 fold enrichment (6-mer frequency, TF over GST control)"}, {"measurement": "binding signal", "setting": "CRX", "result": "1.16 fold enrichment (6-mer frequency, TF over GST control)"}]}
